These results are taken from article PMC4552634, “A New Set of Chemical Starting Points with Plasmodium falciparum Transmission-Blocking Potential for Antimalarial Drug Discovery” (PLoS ONE, 2015).

This test has as its system P. falciparum stage V gametocytes. On the set-up: BacTiter-Glo ATP luminescence viability of purified stage V gametocytes in 384-well plates, per cent inhibition versus DMSO. To be noted: 48 h, 5 µM, inhibitor.

Like-named read-outs stand apart in the source and are kept apart here. Out of some 13,000 compounds screened, about 3,200 (25%) showed an effect of 50% or more. The list shows a part of the results.

Usually % Inhibition stands for the relative decrease from the control value, in per cent. In the case of `COc1cc(F)c2ncc(Cl)c(C(O)CN3CCC(NC(=O)c4ccc5c(n4)NC(=O)CO5)CC3)c2c1` (stereo not drawn) [TCMDC-135912], the “% Inhibition” value is on record as -16.65%. As for `COc1ccc(CNC2CCN(C)CC2)cc1-c1ccc(OC)c(S(=O)(=O)NCc2ccccc2)c1` [TCMDC-132249], the “% Inhibition” value came to 105.1%.

As to `Cc1cc(NCCC(=O)NCc2cccc(F)c2)nc(Nc2ccccc2)n1` [TCMDC-134730], the “% Inhibition” value turned out to be 9.488%. Turning to `COc1cc(NC(=O)/C=C/c2cccc3cc[nH]c23)ccc1OCCN(C(C)C)C(C)C` [TCMDC-139962], the “% Inhibition” value is reported as 14.04%. Same read-out and setting: with `Nc1nc(N)c2c3c(cnc2n1)CCCC3` [TCMDC-137925] the figure was 38.2%. As to `COc1ccccc1C(C)NCC(=O)Nc1ccccc1Sc1ccccc1` (centres unmarked) [TCMDC-124877], the “% Inhibition” value is reported as -2.069%.

Take `COc1ccc(-c2cccc(NC(=O)c3ccc(Cl)cc3)c2)cc1CN1CCNCC1` [TCMDC-132601]: the “% Inhibition” value was 95.75%. Same read-out and setting: with `COc1cc(C(=O)N2CCN(C(C)C)CC2)ccc1CN(C)CCCN1CCN(c2cccc(Cl)c2Cl)CC1` [TCMDC-136519] the figure was 106.1%; with `N=C(N)NCCCCN(Cc1ccccc1)c1ccccc1` [TCMDC-131834], 24.97%. Regarding `Cc1ccc(-c2cc(C(=O)Nc3ccc(S(=O)(=O)N4CCCCC4)cc3)[nH]n2)c(O)c1` [TCMDC-124305], the “% Inhibition” value is -41.04%. Still for that read-out and setting: with `COc1ccc(Br)cc1/C=C/C(=O)Nc1cccc(C2CCCN(C)C2)c1` (centres unmarked) [TCMDC-133710] the figure was 13.98%. As for `CCOC(=O)c1c(NC(=O)c2ccccc2)sc2c(O)c(CN(CC)CC)ccc12` [TCMDC-124066], the “% Inhibition” value is -13.75%. For `C(=N\Nc1nccc2sc(-c3cccnc3)cc12)/c1ccncc1` [TCMDC-135305], the “% Inhibition” value amounted to -45.13%. The same measure, in the same setting: with `COc1cc(NC(=O)C(c2ccc(Cl)cc2)C(C)C)cc(OC)c1` (stereo not drawn) [TCMDC-124823] the figure was 74.52%. In the case of `O=c1cc(NCCNCc2cccc(-c3ccccc3)c2)[nH]c2ccccc12` [TCMDC-139376], the “% Inhibition” value is given as 20.69%. On to `CC(C)Oc1cc2c(cc1NS(=O)(=O)c1ccc(-c3ccc(Cl)cc3)cc1F)CCN(C)CC2` [TCMDC-141589], for which the “% Inhibition” value is on record as -14.09%.

As for `O=C(/C=C/c1ccc(Cl)c(Cl)c1)NCCCCCN1CCC(NC(=O)Nc2ccccc2F)CC1` [TCMDC-139386], the “% Inhibition” value is recorded as -2.666%.

Take `C=C[C@H]1CN(CCCCCCC)CC[C@H]1CC(=O)Nc1cnnc2ccc(OC)cc12` [TCMDC-139791]: the “% Inhibition” value is 45.94%. Still for that read-out and setting: with `Oc1ccc(CN2CCC(NCc3cccc(C(F)(F)F)c3)CC2)cc1` [TCMDC-141655] the figure was -19.37%.

Consider `O=C(/C=C/c1ccc(Cl)c(Cl)c1)N1CCC(CCN2CCc3[nH]c4ccccc4c3C2)CC1` [TCMDC-134173], for which the “% Inhibition” value is recorded as -40.99%. With `Cn1cc(C2CCN(CCCCNC(=O)c3ccc(-c4ccc(C(F)(F)F)cc4)c(CO)c3)CC2)c2ccccc21` [TCMDC-138748], the “% Inhibition” value was 65.02%.

Consider `CC1CN(Cc2ccccc2)CCN1c1ccc(NC(=O)c2cccs2)cc1` (stereo not drawn) [TCMDC-135005], for which the “% Inhibition” value is given as 31.52%. On to `CC(C)C[C@H](NC(=O)c1cc2ccccc2s1)C(=O)N[C@H]1CCN(Cc2ccc(OCCN3CCNCC3)c3ccccc23)C1` [TCMDC-140289], for which the “% Inhibition” value came out at 107.5%. The same measure, in the same setting: with `CCOc1ccc2nc(C)cc(NN=Cc3cccc([N+](=O)[O-])c3)c2c1` [TCMDC-142049] the figure was 64.63%; with `Cc1ccc(Cl)c2sc(N3CCN(C(=O)c4ccc([N+](=O)[O-])o4)CC3)nc12` [TCMDC-124311], 95.54%; with `O=C(NC1CC1)c1cnc(N2CCC(Oc3ccc(Cl)cc3)CC2)c(Cl)c1` [TCMDC-134040], 28.34%. On to `N#Cc1cncc(-c2nc3c(N4CCC(Cc5ccccc5)CC4)cccc3n2C2CCNC2)c1` (centres unmarked) [TCMDC-133545], for which the “% Inhibition” value was 7.232%. The same measure, in the same setting: with `CC(C)c1ccc(NC(=O)c2ccc(C(=O)NC3CCN(CC4CCCCC4)C3)cc2)cc1` (stereo not drawn) [TCMDC-136743] the figure was -27.55%; with `N=C(N)c1cccc(-c2cc(-c3cccc(C(=N)N)c3)on2)c1` [TCMDC-137789], 11.2%; with `CN(c1ccc2c(c1)nc(NCc1ccccc1)n2C)c1ccnc(Nc2ccc(CS(C)(=O)=O)cc2)n1` [TCMDC-138740], 25.8%. Regarding `COc1ccc(CCN(C)CCc2ccc(NC(=O)c3cccc4c(=O)c5ccccc5sc34)cc2)cc1` [TCMDC-131965], the “% Inhibition” value is listed as 45.76%.

With `Cc1cccc2nc(-c3ccc(-c4ccc(NC(=O)Nc5ccc(Cl)cc5)cc4)s3)[nH]c12` [TCMDC-133176], the “% Inhibition” value was -22.37%.

Take `CCCc1cc(=O)[nH]c(-n2nc(C)cc2NC(=O)CC(c2ccccc2)c2ccccc2)n1` [TCMDC-124940]: the “% Inhibition” value is reported as 43.65%. For the molecule `COc1ccc(NC(=O)CCNc2cc(C)nc(NCCc3ccccc3)n2)cc1` [TCMDC-134770], the “% Inhibition” value is on record as 41.15%. Consider `CC(=O)c1c(C)[nH]c(C(=O)Nc2ccc(-c3nc4ccc(C)cc4s3)cc2)c1C` [TCMDC-124493], for which the “% Inhibition” value is 55.35%. Still for that read-out and setting: with `NCc1ccc(-c2cccc(CNC3CCN(Cc4ccccc4)CC3)c2)cc1` [TCMDC-140478] the figure was 84.33%.

For `O=C(N[C@H]1CCN(CCc2ccc(O[C@H]3CCNC3)c(F)c2)C1)c1ccc(Cl)c(Cl)c1` [TCMDC-141067], the “% Inhibition” value was 56.15%.

With `CCSc1ccccc1CON1C(N)=NC(N)=NC1(C)C` [TCMDC-131324], the “% Inhibition” value was 26.32%. Same read-out and setting: with `O=C(Nc1ccsc1)Nc1cccc(-c2cccc(-c3nc4ccc(C(F)(F)F)cc4[nH]3)c2)c1` [TCMDC-133214] the figure was -52.37%; with `CN1CCN(CCCNCc2ccccc2-c2cccc(CNCc3ccc4c(c3)OCO4)c2)CC1` [TCMDC-140476], 103.3%. The same measure, in the same setting: with `COc1ccc2ccccc2c1CCCCN1CCN(CC(c2ccc(F)cc2)N2CCN(C3CCCC3)CC2)CC1` (stereo not drawn) [TCMDC-135865] the figure was -18.03%; with `CCCCN(C)CC#Cc1ccc(-c2ccc3[nH]c(C)c(Br)c(=O)c3c2)cn1` [TCMDC-136285], 11.41%; with `Oc1ccc(CN2CCN(CCOC(c3ccccc3)c3ccc(Cl)cc3)CC2)cc1Cl` (centres unmarked) [TCMDC-135689], 3.239%. Regarding `COc1ccc2nccc([C@@H](O)CN3CCC(NCc4nc5c(cc4Cl)SCC(=O)N5)C(F)C3)c2c1` (some centres unmarked) [TCMDC-141679], the “% Inhibition” value (% Inhibition) is reported as -19.09%. On to `O=C(Nc1cccc(-c2cc(-c3c(Cl)cccc3Cl)no2)c1)c1cnc2ccccc2c1` [TCMDC-136759], for which the “% Inhibition” value is 13.25%.

In the case of `O=C(/C=C/c1ccc(Cl)c(Cl)c1)NCCCCCN1CCC(NC(=O)Nc2cc(F)ccc2F)CC1` [TCMDC-135713], the “% Inhibition” value was -50.93%. Turning to `O=C(Nc1cccc(-c2cc(-c3c(Cl)cccc3Cl)no2)c1)c1cncc(-c2cccs2)c1` [TCMDC-136736], the “% Inhibition” value worked out at -10.57%. Same read-out and setting: with `O=C(COc1ccccc1)NC1CCN(c2ccnc3cc(Cl)ccc23)C1` (stereo not drawn) [TCMDC-133669] the figure was -12.2%; with `Cc1cccc2[nH]c(-c3cccc(-c4ccc(NC(=O)c5cnccc5C(F)(F)F)cc4)c3)nc12` [TCMDC-137119], 66.25%; with `COc1ccccc1-n1ccnc1SCC(=O)Nc1cc(C(F)(F)F)ccc1Cl` [TCMDC-123823], -21.34%. In the case of `CC(C)N1CCN(C(=O)c2ccc(CNCCCN3CCN(c4cccc(Cl)c4Cl)CC3)s2)CC1` [TCMDC-136520], the “% Inhibition” value is 62.19%.

Regarding `CC(C)(C)c1ccc(-c2ccccc2CNC(=O)c2cccc(O)c2)cc1` [TCMDC-136181], the “% Inhibition” value came out at 21.07%. For the molecule `Cn1cccc1C(=O)C(=O)Nc1ccc(-c2ccc(-c3nc4ccc(F)cc4[nH]3)cc2)cc1` [TCMDC-136780], the “% Inhibition” value is -3.552%.

In the case of `CCC(=C(CC)c1ccc(O)c(CNC2CCCCC2)c1)c1ccc(O)c(CNC2CCCCC2)c1` [TCMDC-137481], the “% Inhibition” value is given as 84.66%. On the same count and under the same terms, with `Fc1ccc2nc(-c3cccc(-c4cccc(CN5CCN(c6cnccn6)CC5)c4)c3)[nH]c2c1` [TCMDC-132676] the figure was -22.96%; with `CN1CCC(Oc2ccc(CN3CC[C@H](NC(=O)c4ccc(F)c(F)c4)C3)c3ccccc23)C1` (some centres unmarked) [TCMDC-135278], 72.64%. `O=C(Nc1ccc2c(c1)CCC2)c1cccc(CN2CCCN(Cc3cccc(O)c3)CC2)c1` [TCMDC-135957]: the “% Inhibition” value is recorded as 14.29%. Consider `Nc1c(Cl)cc(C(O)CNCCCCCOCCCc2ccc3ncccc3c2)cc1Cl` (stereo not drawn) [TCMDC-132087], for which the “% Inhibition” value is given as 57.03%.

Consider `COc1ccc(CN2CCCN(Cc3ccc(C(=O)Nc4ccc(Cl)cc4)cc3)CC2)cc1` [TCMDC-136409], for which the “% Inhibition” value is listed as 0.3374%. In the case of `Cc1cc(C(=O)OCC(=O)Nc2c(C)n(C)n(-c3ccccc3)c2=O)c(C)n1-c1ccc(F)cc1` [TCMDC-123794], the “% Inhibition” value was -8.44%. For the molecule `CC(=O)N(Cc1nc(-c2cc(Cl)c(Cl)s2)cs1)c1c(C)cccc1C` [TCMDC-135640], the “% Inhibition” value was -42.77%.

On to `COc1cc(/C=C/C(=O)NC2CCC(N3CCC(c4ccccc4C)CC3)CC2)cc(OC)c1` (centres unmarked) [TCMDC-133516], for which the “% Inhibition” value was -90.94%. The same measure, in the same setting: with `CCN1C(c2ccc(Cl)cc2)C(CNCc2ccccc2O)CC1(C)CO` (centres unmarked) [TCMDC-124672] the figure was -22.05%. The same measure, in the same setting: with `CCc1ccc(-c2nc3cc(NC(=O)c4ccc([N+](=O)[O-])o4)ccc3o2)cc1` [TCMDC-123924] the figure was 1.176%; with `CC[C@H]1CN(Cc2ccco2)CC[C@H]1CCCc1ccnc2ccc(O)cc12` [TCMDC-140336], 6.613%; with `CC(=O)Nc1ccc(C(=O)Nc2ccc(-c3cccc(-c4nc5c(C)cccc5[nH]4)c3)cc2)cn1` [TCMDC-136831], 74.93%. As for `CN1CCCN(Cc2ccc(-c3cccc(NC(=O)c4ccc(F)cc4)c3)cc2)CC1` [TCMDC-132634], the “% Inhibition” value amounted to 12.81%. Consider `N#Cc1ccc2c(c1)CCN(CCC1CCC(NC(=O)/C=C/c3ccc4ccccc4c3)CC1)CC2` (centres unmarked) [TCMDC-139779], for which the “% Inhibition” value is recorded as -26.43%.

With `Cc1cccc2[nH]c(-c3ccc(-c4ccc(CNC(C)C)cc4)cc3)nc12` [TCMDC-132744], the “% Inhibition” value was -47.89%. Still for that read-out and setting: with `COc1ccccc1NC(=O)c1cc(C(=O)c2cc(Cl)ccc2O)cn(-c2ccccc2OC)c1=O` [TCMDC-124338] the figure was 29.65%; with `O=C(c1cc(C(=O)Nc2ccccc2)c(=O)n(-c2ccccc2)c1)c1cc(Cl)ccc1O` [TCMDC-124511], 30.05%.
